In all, about 52,000 compounds went through this assay and about 4,300 (8.3%) were called active. This is one part of a sample in which actives are shown more often than they occur. Rule as the data show it: active = survival mostly below about 52% (no sharp cut-off); inactive = mostly above about 56%.

The results in this text go back to PubChem BioAssay AID463173 (ICCB-Longwood Screening Facility, Harvard Medical School, 2010).

The test system of the experiment is DeltatarO mutant. The experiment can be described thus: growth inhibition of S. aureus wild type versus tarO mutant, primary screen, teichoic acid synthesis inhibitors, RN4220, OD600 (AID 463173). Conditions: OD600, 18 h, active compounds read low, screened at 18.75 µg/mL (by protocol).
Turning to `O=C(c1cc(-c2ccc(Br)cc2)n[nH]1)N1CCN(S(=O)(=O)c2ccc(Br)cc2)CC1`, the survival is 79% (inactive). `Cc1ccc(CN2C(=O)SC(Nc3ccc(Cl)cc3)C2=O)cc1` (stereo not given): the survival is 30% (active). Regarding `COc1cccc(N2CCN(c3ncnc4c3nc3n4CCCCC3)CC2)c1`, the survival is 20% (active).

On to `Cc1ccc(CNC(=O)C2CCCN(c3nc4c(C)cc(C)cc4s3)C2)cc1` (stereo not given), for which the survival is 94% (inactive). Under `Cc1ccc(NC(=O)c2nc(S(C)(=O)=O)ncc2N(Cc2ccco2)Cc2ccccc2F)c(C)c1` stands 37% (active); under `Cc1ccc(C(=O)Nc2nnc(S(=O)(=O)N3CCc4ccccc43)s2)cc1`, 26% (active); under `CCCOc1ccc(-c2nc(SCC(=O)c3ccc(Cl)cc3)n[nH]2)cc1`, 187% (inactive).

As for `CCOc1cc(C(=O)OCc2cc(=O)n3nc(CC)sc3n2)cc(OCC)c1OCC`, the survival is 87% (inactive). For `COc1ccc(-c2noc(CSc3nnc(-c4ccncc4)n3-c3ccc(C)cc3)n2)cc1`, the survival is 55% (inactive). Under `CN(C)S(=O)(=O)N1CCC(n2c(C(F)(F)F)nc3cccnc32)CC1` stands 94% (inactive); under `CCc1ccccc1NC(=O)Nc1c(C)n(C)n(-c2ccccc2)c1=O`, 88% (inactive); under `Cc1ccccc1/C=C(\C#N)c1nc(-c2ccc(Cl)cc2)cs1`, 14% (active). Under `Cc1ccc(NS(=O)(=O)c2ccc3c(c2)CCCN3C(=O)C2CCC2)cc1Cl` stands 107% (inactive); under `Cc1cc(C)cc(NC(=O)Cn2cc(C(=O)c3cccs3)c3ccccc32)c1`, 60% (inactive). For the molecule `Cc1c(Cl)cccc1NC(=O)Cn1nnc2sc3c(c2c1=O)CCCC3`, the survival is 75% (inactive). Consider `CCOc1ccc(NC(=O)C2CCC(N3C(=O)C4CC=CCC4C3=O)CC2)cc1` (stereo not given), for which the survival is 77% (inactive). As for `O=C(NCCS(=O)(=O)N1CCN(c2ccccc2F)CC1)C1CC(=O)N(c2ccc(F)cc2)C1` (stereo not given), the survival was 90% (inactive). Consider `CCOc1cc(C2NC(=O)c3c(sc4c3CCN(C)C4)N2)ccc1OC(=O)c1ccc(F)cc1` (stereo not given), for which the survival was 56% (inactive).

Regarding `O=C(Cn1ncc2c3ccccc3n(Cc3ccccc3)c2c1=O)NCc1ccccc1`, the survival was 93% (inactive). Consider `Cc1ccc(C)c(NC(=O)CN(CCc2ccccc2)S(=O)(=O)c2ccccc2)c1`, for which the survival was 46% (active). Regarding `Cc1ccc(NC(=O)CSc2nc(-c3ccco3)cc(C(F)(F)F)n2)cc1C`, the survival is 33% (active). Consider `O=C(c1cc2c(s1)-c1ccccc1OC2)N1CCN(c2ccccc2F)CC1`, for which the survival is 41% (active).

As for `O=C1c2[nH]nc(-c3ccccc3O)c2C(c2ccccc2F)N1Cc1cccnc1` (stereo not given), the survival is 87% (inactive). For the molecule `CC(C)c1ccc(S(=O)(=O)NCc2ccc3c(c2)CCN3C(=O)c2ccccc2)cc1`, the survival is 87% (inactive). Consider `CC1=C(c2ccc(C(C)C)cc2)S(=O)(=O)N=C1N1CCC(C(=O)NCc2ccc(C)o2)CC1`, for which the survival is 67% (inactive). For the molecule `N#Cc1c(-n2ncnc2-c2ccccc2C(F)(F)F)sc2c1CCCCC2`, the survival is 6% (active). Regarding `Cc1cccc(OCCn2c(SCC(N)=O)nc3ccccc32)c1`, the survival is 121% (inactive). For the molecule `Cc1ccc(COC(=O)c2ccc(-c3nnn(Cc4ccc(C)cc4)n3)cc2)cc1`, the survival was 69% (inactive). On to `CC(=O)Nc1ccc(Nc2c(CCC(C)C)c(C)c(C#N)c3nc4ccccc4n23)cc1`, for which the survival is 136% (inactive). Turning to `Cc1cccc(NCc2nc3ccccc3n2CCOc2ccccc2C)c1`, the survival was 3% (active). With `Cc1ccc2nc(-c3ccc(C)c(NC(=O)Cc4ccccc4)c3)oc2c1`, the survival was 77% (inactive).

With `CSc1cccc(NC(=O)N2CCN(S(=O)(=O)c3ccc4c(ccn4C)c3)CC2)c1`, the survival was 58% (inactive). The value for `COc1ccc(NC(=O)C(NC(=O)Cc2cccs2)c2ccc(OC)cc2)cc1` (stereo not given) was 137% (inactive); that for `Cc1ccc(NC(=O)Nc2cn(CC(C)C)c(=O)c3ccccc23)cc1N(C)C` was 78% (inactive); that for `CCOc1ccc(C2C=C(c3cccc(OC)c3)Nc3nnnn32)cc1` (stereo not given) was 45% (active). For the molecule `CCOC(=O)c1cc(S(=O)(=O)N2CCN(c3ccc(C(C)=O)cc3)CC2)[nH]n1`, the survival is 126% (inactive). The value for `Cc1ccc(-n2nc3cc(C)c(NC(=O)c4ccc(-c5ccccc5)o4)cc3n2)cc1` was 46% (active); that for `COc1cc2c(C(=O)N3CCN(c4ccc(C)cc4)C(C)C3)cn(CC(C)C)c(=O)c2cc1OC` (stereo not given) was 47% (inactive); that for `CCOC(=O)c1cccc(NC(=O)c2cc(S(=O)(=O)N3CCCCCC3)cn2C)c1` was 74% (inactive). Turning to `Cc1cccc(C(=O)n2nc(-c3ccco3)nc2NCc2ccccc2)c1`, the survival is 63% (inactive).

For `COc1ccc(C(=O)NCc2ccc3c(c2)CCN3C(=O)c2ccc(Cl)cc2)c(OC)c1`, the survival is 94% (inactive).

In the case of `CCOc1ccc(-c2nnc(SCC(=O)Nc3cccc(C#N)c3)o2)cc1`, the survival was 48% (active). With `Cc1ccc(Cl)cc1N1CCN(C(=O)CCC(=O)Nc2ccc3nc(N4CCC(C)CC4)cc(C)c3c2)CC1`, the survival was 52% (inactive). Regarding `O=C(c1ccccc1)c1ccc2nc(Nc3cc(Cl)ccc3O)c3nncn3c2c1`, the survival was 118% (inactive).

`COc1ccc(-c2cc(C(=O)N3CCCCC3C)no2)cc1OC` (stereo not given): the survival is 58% (active). As to `COc1ccc(C2C=C(c3ccccc3)Nc3nc(NC(=O)/C=C/c4ccccc4)nn32)cc1` (stereo not given), the survival was 59% (inactive). Consider `COc1ccc(C(=O)Nc2nccs2)cc1OC`, for which the survival is 79% (inactive). As for `Cc1ccc(C)c(CNC(=O)c2ccc3c(c2)nc2n3CCOC2)c1`, the survival was 67% (inactive). With `COc1ccc(Cl)cc1NC(=O)CN1c2ccccc2S(=O)(=O)c2ccccc21`, the survival was 75% (inactive). Under `O=S(=O)(c1ccc(-c2cc(C(F)(F)F)on2)s1)N1CCN(c2ccccc2)CC1` stands 75% (inactive); under `Cc1cc(C)c(NC(=O)Cn2nnc(C(=O)Nc3ccc(F)cc3F)c2N)c(C)c1`, 81% (inactive); under `CCN(CC)CCNC(=O)c1nn(C)c2c1CS(=O)(=O)c1ccccc1-2`, 59% (inactive). On to `Cc1cccc(C(=O)NCC(c2ccc3c(c2)OCO3)N2CCOCC2)c1` (stereo not given), for which the survival is 73% (inactive).

Turning to `COc1cccc(C2=NN(C(C)=O)C(c3cn(-c4ccccc4)nc3-c3cccs3)C2)c1` (stereo not given), the survival is 170% (inactive). With `O=C1Nc2ccc(S(=O)(=O)Nc3ccccc3O)c3cccc1c23`, the survival was 62% (inactive). In the case of `COc1ccccc1N1CCN(Cc2cc(COC(C)C)c3cccnc3c2O)CC1`, the survival was 84% (inactive). Consider `CC(=O)c1ccc(NC(=O)C(Cc2ccccc2)NS(=O)(=O)c2ccc3c(c2)CCC(=O)N3)cc1` (stereo not given), for which the survival was 84% (inactive). Turning to `Cc1oc2c(cc(NS(=O)(=O)c3ccc(Cl)cc3)c3ccccc32)c1C(=O)OCc1ccccc1`, the survival was 52% (inactive).

As to `Cc1nc(C)c(C(=O)N/N=C/c2ccc(O)cc2O)cc1C(=O)N/N=C/c1ccc(O)cc1O`, the survival was 80% (inactive). On to `COC(=O)c1c(C)sc(-c2c(-c3cccc(OC)c3)[nH]c3c2c(=O)[nH]c(=O)n3C)c1O`, for which the survival was 43% (active).

For `Cc1ccc2sc(-c3ccc(N)cc3)nc2c1`, the survival is 12% (active).

Regarding `O=C(Nc1c(C(=O)Nc2ccc(F)cc2)oc2ccccc12)c1cc2ccccc2o1`, the survival is 47% (active).

With `Cc1ccc(-c2cn3c(n2)sc2cc(C(=O)NCc4cccs4)ccc23)c(C)c1`, the survival was 41% (active).

In the case of `Cc1cccc(CNC(=O)CN2C(=O)CCn3nc(-c4cn(C)c5ccccc45)cc32)c1`, the survival was 119% (inactive). In the case of `CC(CCc1ccccc1)NC(=O)Cn1ncc2c3ccccc3n(Cc3ccccc3F)c2c1=O` (stereo not given), the survival is 92% (inactive). Under `COc1ccc(NC(=O)CCc2c(C)nc3c(c2C)c(=O)n(C)c(=O)n3C)c(OC)c1` stands 100% (inactive); under `O=S(=O)(c1ccccc1)c1nc(-c2cccs2)oc1N1CCCCC1`, 116% (inactive); under `Cc1cc(C)cc(NC(=O)NCCc2c(C)nn(C)c2C)c1`, 64% (inactive). For `CC(C)CC(=O)NCC1(N(C)C)CCCCC1`, the survival was 84% (inactive). Take `CCNC(=S)N1CCC(NC(=O)c2ccccc2)CC1`: the survival is 110% (inactive). Consider `COc1cc(C(CC(=O)Nc2cc(C)ccn2)N2Cc3ccccc3C2=O)cc(OC)c1OC` (stereo not given), for which the survival was 76% (inactive).

On to `CN1CCN(C(CNC(=O)c2ccccc2)c2ccc3c(c2)OCO3)CC1` (stereo not given), for which the survival was 76% (inactive). The value for `Cc1ccc(N2CNC(=O)c3c(C)cc(C)nc32)cc1` was 74% (inactive); that for `COc1ccc(-c2nc3ccccc3s2)cc1NC(=O)COc1ccccc1C` was 142% (inactive). `COC(=O)c1ccccc1NC(=O)Cn1cc(S(=O)(=O)Cc2ccccc2F)c2ccccc21`: the survival was 94% (inactive). The value for `O=C(Nc1cccc(O)c1)c1cc2nc(-c3ccc(Br)cc3)cc(C(F)(F)F)n2n1` was 120% (inactive). For the molecule `Cc1ccc(F)cc1NC(=O)CSc1nc(-c2cccs2)cc(C(F)(F)F)n1`, the survival was 68% (inactive). `COc1ccc(C(=O)NNc2ncnc3c2cnn3-c2ccccc2)cc1`: the survival was 92% (inactive). As for `Cn1nnnc1SCCCNCc1ccccc1OCc1ccccc1F`, the survival was 72% (inactive).

Consider `Cc1nc2cccnc2n1-c1cccc(C(=O)NCCN(C)C)c1`, for which the survival was 74% (inactive). Regarding `CC(=O)Nc1ccc(I)cc1C(=O)O`, the survival was 95% (inactive).

Take `Cc1ccc(-n2ncc(C(=O)N3CCN(c4cccc(C)c4C)CC3)c2C2CCNCC2)c(C)c1`: the survival was 83% (inactive).

Regarding `COC(=O)c1c(C)sc(-c2c(-c3ccc4c(c3)OCCO4)[nH]c3[nH]c(=O)[nH]c(=O)c23)c1O`, the survival was 50% (inactive). With `CC(C)Cn1c(-c2ccccc2Cl)nc2ccccc21`, the survival was -2% (active). Consider `CCOC(=O)c1ccccc1NC(=O)Cn1c(=O)n(Cc2ccccc2)c(=O)c2c(C)c(C)sc21`, for which the survival is 84% (active).

For the molecule `Cc1cc(C)c2oc(-c3ccc(NC(=O)c4cc(Br)ccc4Cl)cc3)nc2c1`, the survival is 89% (inactive).

Take `Cc1[nH]n2c(=O)cc(-c3ccccc3Cl)nc2c1-c1ccccc1`: the survival was -3% (active).

For the molecule `CCC(C(=O)NC1CCCCC1)n1c(SCc2ccc(F)cc2)nc2ccncc21` (stereo not given), the survival was 73% (inactive). Under `CSc1cccc(NC(=O)C2CCN(C(=O)c3cnn(-c4ccccc4)c3-n3cccc3)CC2)c1` stands 68% (inactive); under `COc1ccc(OC)c(NC(=O)C(C)n2nc(C)c3c(C)n(-c4ccccc4)nc3c2=O)c1` (stereo not given), 93% (inactive); under `Cc1ccc(NC(=O)CN2C(=O)CCc3cc(S(=O)(=O)N4CCOCC4)ccc32)cc1F`, 47% (active).

On to `CCOc1ccccc1CNC(=O)c1ccc(NC(=O)N2CCSc3ncccc32)cc1`, for which the survival was 79% (inactive).

In the case of `CCc1ccccc1NC(=O)Cn1cc(C(=O)c2ccncc2)c(=O)c2cc(C)ccc21`, the survival was 83% (inactive).

`CC(Sc1oc(-c2ccco2)nc1S(=O)(=O)c1ccc(Br)cc1)c1ccccc1` (stereo not given): the survival was 70% (inactive). On to `CNC(=O)CN(C1CCCCC1)S(=O)(=O)c1ccc(C)cc1`, for which the survival is 75% (inactive).
